PLK1 PBD block – blocks phosphopeptide binding to human PLK1 polo-box domain; P53350; Plk1 PBD binding of FITC phosphopeptide, fluorescence polarization; Potency, µM, actives largely listed as inhibitors; hit rate 2.8% among 360,000; AID 720504; further: series mostly up to about 57 µM; nearly all actives have a fitted effect of over 65% in size
Target sequence (P53350 whole entry, looked up, the tested form may be a part): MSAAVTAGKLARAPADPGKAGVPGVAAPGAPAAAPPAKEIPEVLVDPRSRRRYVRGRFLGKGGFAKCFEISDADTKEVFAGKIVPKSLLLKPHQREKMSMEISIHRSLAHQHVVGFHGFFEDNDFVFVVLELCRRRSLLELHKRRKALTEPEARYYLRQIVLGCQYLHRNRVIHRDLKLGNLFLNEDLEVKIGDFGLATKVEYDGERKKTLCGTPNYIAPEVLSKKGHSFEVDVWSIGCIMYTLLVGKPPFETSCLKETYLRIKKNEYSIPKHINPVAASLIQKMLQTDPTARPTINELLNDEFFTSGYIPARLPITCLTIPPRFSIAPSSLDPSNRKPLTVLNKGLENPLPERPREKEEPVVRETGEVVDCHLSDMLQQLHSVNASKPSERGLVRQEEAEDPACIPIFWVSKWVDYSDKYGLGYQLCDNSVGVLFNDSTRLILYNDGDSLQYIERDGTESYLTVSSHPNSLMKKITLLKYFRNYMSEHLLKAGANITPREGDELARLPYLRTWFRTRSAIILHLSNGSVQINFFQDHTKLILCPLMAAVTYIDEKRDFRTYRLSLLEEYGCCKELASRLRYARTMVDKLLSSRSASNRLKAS
PKM2 activator – increases activity of human pyruvate kinase M2; purified PKM2, Kinase-Glo ATP luminescence, activation; response scale: 0% is enzyme alone, no compound; hit rate 0.34% among 260,000; Potency, µM (top dose mostly 57.5 µM), usual class: activators; P14618; further: nearly all actives have a fitted effect of over 55% in size
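ATP formation by purified human PK-M2, quantified via coupled luciferase luminescence after 1 h at room temperature with 0.1 mM ADP and 0.5 mM PEP final.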
VDR inhibitor – blocks the human vitamin D receptor | P11473 | Potency, µM, hits mostly inhibitors | hit rate 0.93% among 400,000 | VDR-SRC2-3 peptide fluorescence polarization, 2 h
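Fluorescence polarization assay measuring small-molecule disruption of VDR binding to the coregulator peptide SRC2-3. Compounds were pin-transferred (23 nl) into the reagent mix and incubated 2 h at room temperature before reading.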
GCN5L2 inh – inhibitors of human GCN5L2 histone acetyltransferase; GCN5L2 HAT assay, ThioGlo1 CoA-SH fluorescence; Potency, µM (top dose mostly 58.9 µM), hits mostly inhibitors; hit rate 0.21% among 390,000; AID 504327
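GCN5L2 (20 nM) in 50mM HEPES pH 7.5, 0.1mM EDTA, 0.01% Tween-20 preincubated 15 min with compounds at room temperature. Reaction started with H3(1-25) 75uM, acetyl-CoA 70uM, ThioGlo1 50uM; CoA-thiol fluorescence (Ex340/Em540) read at 0 and 20 min.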
GLS inh – blocks human kidney-isoform glutaminase activity; GLS enzymatic activity, qHTS titration; Potency, µM (titrated, usually from 45.5 µM), actives largely listed as inhibitors; hit rate 0.21% among 410,000; O94925; AID 624170
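Assay buffer: 45 mM KH2PO4 pH 8.2, 0.02% Tween-20. hKGA acts on L-glutamine (1 mM solution added); product glutamate is reported by an oxidase/peroxidase Amplex Red coupling, with fluorescence taken at baseline and 30 min.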
Mito fusion yeast – inhibitors of mitochondrial division or activators of mitochondrial fusion | hit rate 0.23% among 320,000 | Potency, µM (doses to about 46.1 µM), hits mostly activators | S. cerevisiae fusion-defective mutant growth rescue, CellTiterGlo 48 h; further: nearly all actives have a fitted effect of over 45% in size
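S. cerevisiae fusion-defective temperature-sensitive mutants (e.g. fzo1-1, mgm1-5) grown 48 h at 37C in YPEG (ethanol/glycerol non-fermentable) medium with 23 nl compound per well; growth rescue read as CellTiterGlo luminescence.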
VDR inh confirm – inhibits human vitamin D receptor, primary hit validation. shares compounds with VDR inhibitor. VDR-coactivator inhibition assay, qHTS confirmation. Potency, µM, usual class: inhibitors. hit rate 89% among 840. AID 602199
VDR FP – VDR (human) coactivator binding inhibition, fluorescein polarization; shares compounds with VDR inhibitor; VDR-coactivator binding, fluorescein fluorescence polarization; Potency, µM (doses to about 57.1 µM), hits mostly inhibitors; hit rate 48% among 840
VDR bla reporter – VDR (human) inhibition, cell-based beta-lactamase validation. hit rate 23% among 840. VDR beta-lactamase reporter cells, FRET ratio; cells co-treated with VDR agonist LG190178. shares compounds with VDR inhibitor. Potency, µM (top dose mostly 46.1 µM), usual class: inhibitors. AID 602202
VDR cytotox – cytotoxic in counter-screen for VDR inhibitors; shares compounds with VDR inhibitor; hit rate 18% among 840; Potency, µM (series often up to 48.3 µM), most hits filed as cytotoxic; cytotoxicity counter-screen, cell viability, qHTS; further: nearly all actives have a fitted effect of over 75% in size
Numbers stand for hits; - = inactive; ? = inconclusive; . = not tested or not shown; ! = a repeat was not active; [ ] = dose if it differs, or a comment. Compounds with a hit are over-represented: about 3.4% of the library has one in this group of screens. The call rests on the fitted dose curve; in most records, active means well fitted curve in the direction sought with a large enough effect; inconclusive means small, poorly fitted or top-dose-only effect, or another doubt; inactive means no such curve, though single readings can be large; an effect the other way counts as inactive or inconclusive.

SMILES | PLK1 PBD block | PKM2 activator | VDR inhibitor | GCN5L2 inh | GLS inh | Mito fusion yeast | VDR inh confirm | VDR FP | VDR bla reporter | VDR cytotox
O=S1OC(c2ccccc2)c2cc(Cl)ccc21 (stereo not given) | ? | . | 22µM | - | - | - | 3.2 | 3.5µM | - | -
COc1cc(/C=C/C(=O)Nc2nnc(CC(C)(C)C)s2)cc(OC)c1OC | 8.4µM | - | 79µM | - | - | - | 21 | 14µM | - | -
CCn1c(SCC(=O)Nc2nc(-c3ccccc3)cs2)nc2c1c(=O)n(C)c(=O)n2C | - | - | - | - | - | - | . | . | . | .
COc1ccc(/C=C2/C(=O)N(c3ccccc3)N=C2C)cc1Br | 2.12µM | . | 50.1µM | - | - | - | 9.47 | ? | - | -
CC(=O)Nc1sc(N/N=C/c2ccc(N(C)C)cc2)nc1-c1ccc(C)cc1 | - | - | - | - | - | - | . | . | . | .
CC1=NN(c2cccc(C(=O)O)c2)C(=O)/C1=C\C=C/c1ccccc1 | 5.32µM | - | ? | - | 15.8µM | - | 3.16 | 3.16µM | 8.2µM | ?
Nc1cccc2c1C(=O)N(C(=O)/C=C/c1ccc(F)cc1)C2=O | ? | - | 28µM | - | - | - | 9.5 | 10µM | - | -
CN(C)C(CNC(=O)c1ccc(S(=O)(=O)Nc2ccccc2F)cc1)c1ccco1 (stereo not given) | - | . | - | - | - | - | . | . | . | .
O=C(NCc1cccnc1)/C(=C\c1ccc(-c2ccc(Br)cc2)o1)S(=O)(=O)c1ccccc1 | ? | - | 40µM | ? | - | - | 34 | ? | 5.8µM | 21µM
COc1cc(/C=C/C(=O)c2cccc([N+](=O)[O-])c2)cc(OC)c1OC | ? | - | ? | - | - | - | 2.2 | 2.5µM | ? | ?
CCc1ccc(C2NC(=S)NC3=C2C(=O)CCC3)cc1 (stereo not given) | - | - | - | - | - | - | . | . | . | .
COC(=O)C1=C(C)N(CCc2ccc(OC)c(OC)c2)C(=O)C1 | - | - | - | - | - | - | . | . | . | .
CCCCC1C(=O)N(c2ccccc2)N(c2ccc(O)cc2)C1=O (stereo not given) | 24µM | . | 11µM! | - | - | - | ? | 14µM | 6.5µM | 21µM
O=c1[nH]c(=O)n([C@@H]2C[C@H](O)[C@H](CO)O2)cc1I | . | . | - | - | - | . | . | . | . | .
CSC1=NC(C)(C)C=C(/C=C/c2ccc(Cl)cc2Cl)N1 | ? | - | ? | - | - | - | . | . | . | .
COC(=O)c1ccc(C(NC(=O)OCc2ccccc2)/C(F)=C/[C@@H](C)C(=O)NCc2cccnc2)cc1 (stereo not given in full) | . | - | . | . | . | . | . | . | . | .
Cc1cc(O)c(Sc2ncn[nH]2)cc1NS(=O)(=O)c1ccc(Cl)cc1 | - | . | - | - | - | - | . | . | . | .
O=C(CCN1CCN(c2ccc([N+](=O)[O-])cc2)CC1)c1ccc(Cl)cc1 | ? | . | 25µM | - | - | - | 27 | 13µM | - | ?
COc1cc(/C=C2\C(=O)ON=C2c2ccccc2)cc(Cl)c1O | ? | - | 44.7µM | - | ? | - | 5.32 | - | ? | -
COc1cccc(/C=C2/Oc3ccccc3N(CC(=O)NCC3CCCO3)C2=O)c1 (stereo not given) | - | . | - | - | - | - | . | . | . | .
CC(=O)C1=C(c2ccc(Br)cc2)C(=O)c2ccccc2C1=O | - | - | 25.1µM | - | - | - | 5.01 | 7.94µM | 2.91µM | 8.44µM
O=C(Nc1cc(S(=O)(=O)N2CCOCC2)ccc1N1CCCCC1)c1ccc(Cl)cc1 | 5.3µM | . | ? | - | - | - | 9.5 | ? | - | -
N#CC1=C(N)C(C#N)(C#N)C(c2cccnc2)C2CC(c3ccccc3)CC=C12 (stereo not given) | 26.7µM | - | 25.1µM | - | - | - | ? | 8.91µM | ? | -
C=CS(=O)(=O)c1c2cc(OC)ccc2nc2ccc(OC)cc12 | 2.7µM | . | 50µM | . | - | . | 24 | 14µM | ? | ?
Oc1ccc(NCc2ccccc2OCc2ccccc2)cc1 | - | - | 50µM | - | ? | - | 14 | 14µM | - | ?
SMILES | PLK1 PBD block | PKM2 activator | VDR inhibitor | GCN5L2 inh | GLS inh | Mito fusion yeast | VDR inh confirm | VDR FP | VDR bla reporter | VDR cytotox
COc1ccc(/C=C/C(=O)c2ccc(C)c([N+](=O)[O-])c2)cc1O | - | - | 35µM | - | - | - | 11 | 7.9µM | ? | ?
CC1=NN(c2ccccc2)C(=O)/C1=C/c1ccc(Cl)cc1 | 1.89µM | -[11.5 µM] | 79.4µM | - | - | - | 15 | ? | - | -
O=C1C(C2=C(O)c3ccccc3C2=O)=Nc2ccccc21 | ? | - | 13µM | - | - | - | 0.75 | ? | - | ?
O=C(Nc1ccc2ccccc2c1)c1nc(S(=O)(=O)Cc2ccccc2F)ncc1Cl | . | . | . | . | . | . | 3.55 | 3.55µM | 18.4µM | 18.9µM
O=C(Nc1ccccc1C(=O)NC(Cc1c[nH]c2ccccc12)C(=O)O)c1ccco1 (stereo not given) | - | - | - | - | - | - | . | . | . | .
COc1ccc(Br)cc1C1NC(c2ccc3c(c2)OCO3)=CC(c2cc(Cl)ccc2O)N1 (stereo not given) | . | . | 50µM | . | . | . | ? | ? | ? | -
Cc1c(C#N)c(N)nc(Cl)c1C#N | - | - | - | - | - | - | . | . | . | .
COc1ccc(OC)c(CCNC(=O)CS(=O)(=O)Cc2nc(-c3cccc(Cl)c3)oc2C)c1 | . | . | - | - | - | . | . | . | . | .
COc1ccc(Cl)cc1C=CC=NNS(=O)(=O)c1ccc(C)cc1 | - | . | - | . | - | . | . | . | . | .
Cn1cc(-c2nc3cncnc3n(Cc3ccccc3Cl)c2=O)c2ccccc21 | . | . | - | - | . | . | . | . | . | .
CCCOc1ccc(/C=C2/C(=O)ON=C2C)cc1OCC | 1.7µM | . | ? | - | - | - | 13 | 7.1µM | ? | -
Cc1ccc(NC(=O)CSc2nncn2C)c(C)c1 | . | . | - | - | - | . | . | . | . | .

Screening data: PubChem, National Center for Advancing Translational Sciences (NCATS)
